From PubChem BioAssay (NCATS)
Records with an inconclusive call do not appear. Active and inactive are the calls of the source. The call rests on the fitted dose curve; in most records, active means well fitted curve in the direction sought with a large enough effect; inconclusive means small, poorly fitted or top-dose-only effect, or another doubt; inactive means no such curve, though single readings can be large; an effect the other way counts as inactive or inconclusive.

Tests used:
[1] = biological target: Glutathione peroxidase 1 (Homo sapiens) (UniProt P07203); experiment: Primary qHTS Assay for Inhibitors of Recombinant Selenoprotein Glutathione Peroxidase 1 (GPX1) (AID 1845191); further: nearly all actives have a fitted effect of over 65% in size; further: potency means the concentration at half of the fitted maximal effect; on activity, negative = inhibition: on the % scale 0 is the no-effect control and ±100 the full control effect
Glutathione peroxidase 1 (Homo sapiens), sequence (P07203 whole entry, looked up): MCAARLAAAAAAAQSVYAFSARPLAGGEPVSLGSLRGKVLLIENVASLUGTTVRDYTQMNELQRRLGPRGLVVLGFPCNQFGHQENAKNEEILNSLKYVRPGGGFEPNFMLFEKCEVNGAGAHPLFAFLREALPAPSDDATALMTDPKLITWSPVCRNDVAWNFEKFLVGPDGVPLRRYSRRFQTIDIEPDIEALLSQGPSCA
Outline: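 GR-coupled assay: compounds preincubated 30 min at room temperature with GPX1, then reaction started with CHP; final 10 nM GPX1, 1 mM GSH, 0.5 mM CHP, 0.5 mM NADPH, 100 nM GR, 0.01% BSA, pH 7.5 Tris buffer. NADPH fluorescence (340/450 nm) read at 0 and 15 min.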

[2] = biological target: Phospholipid hydroperoxide glutathione peroxidase GPX4 (Homo sapiens) (UniProt P36969); experiment: Primary qHTS Assay for Inhibitors of Recombinant Selenoprotein Glutathione Peroxidase 4 (GPX4) (AID 1845192); further: nearly all actives have a fitted effect of over 65% in size; further: potency means the concentration at half of the fitted maximal effect; on activity change, negative = inhibition: series mostly up to about 50 µM; on the % scale 0 is the no-effect control and ±100 the full control effect
Phospholipid hydroperoxide glutathione peroxidase GPX4 (Homo sapiens), sequence (P36969 whole entry, looked up): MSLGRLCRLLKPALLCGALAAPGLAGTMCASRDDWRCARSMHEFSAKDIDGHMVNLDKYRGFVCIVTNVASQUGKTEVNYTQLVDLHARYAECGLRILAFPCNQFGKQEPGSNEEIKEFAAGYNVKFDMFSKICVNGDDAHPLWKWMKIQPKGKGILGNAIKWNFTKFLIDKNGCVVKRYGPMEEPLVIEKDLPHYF
Outline: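 GR-coupled assay: recombinant GPX4 preincubated 30 min with compound at room temperature; final 200 nM GPX4, 1 mM GSH, 0.5 mM cumene hydroperoxide, 0.5 mM NADPH, 100 nM GR, 0.01% BSA, pH 7.5 Tris. NADPH fluorescence (340/450 nm) read at 0 and 15 min.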

[3] = biological target: Luciferin 4-monooxygenase (Photinus pyralis) (UniProt P08659); experiment: Primary firefly luciferase (FLuc) qHTS assay for identification of artifact compounds. (AID 1845220); further: nearly all actives have a fitted effect of over 60% in size;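 on activity change, negative = inhibition: series mostly up to about 54 µM; plate controls were DMSO vehicle for no effect and no enzyme for full effect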
Outline: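 D-luciferin and ATP (10 uM each, final) in Tris acetate buffer pH 7.6 were incubated with compounds for 15 min at room temperature. The reaction was started with 10 nM Photinus pyralis luciferase and luminescence read after 5 min. Percent inhibition was fitted to a 4-parameter Hill equation.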

[4] = Primary fluorescence-based thiol-reactive (MSTI) qHTS assay for identification of artifact compounds. (AID 1845221); further: nearly all actives have a fitted effect of over 65% in size; further: potency means the concentration at half of the fitted maximal effect;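 on activity change, negative = thiol reactive: series mostly up to about 54 µM; thiol-reactive compounds lower the probe fluorescence signal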
Outline: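 Curve-fitted percent inhibition (4-parameter Hill) derived from fluorescence, Ex 525/Em 598 nm, scaled with Acetyl-MSTI and MSTI; 1 h incubation at room temperature.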

[5] = system: Nanoluciferase (engineered Oplophorus gracilirostris luciferase); experiment: Primary Nanoluciferase (NLuc) qHTS assay for identification of artifact compounds. (AID 1845222);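 further: series mostly up to about 54 µM; 0% = DMSO and -100% = no enzyme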
Outline: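 Diluted conditioned medium from NLuc-expressing S16 cells treated with compounds for 15 min at room temperature, then Nano-Glo substrate added; luminescence read after 5 min. Percent inhibition versus no-enzyme and DMSO controls fitted to 4-parameter Hill equation.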

[6] = Primary redox qHTS assay for identification of artifact compounds. (AID 1845223);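 further: 0% = DMSO and 100% = reference compound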
Outline: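 Amplex Red (25 uM) and HRP (250 mU/mL) in HBSS, with compounds for 15 min, then 250 uM DTT for 30 min, room temperature, dark. Fluorescence 525/598 nm read; normalized to DMSO and 10 uM DA3003; Hill fit.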

CC(=O)c1ccc(O[C@@H]2O[C@H](CO)[C@@H](O)[C@H](O)[C@H]2O)cc1
inactive: Potency [1] | Potency [2] | Potency [3] | Potency [4] | Potency [5] | Potency [6]

CCn1c(=O)c(-c2ccn[nH]2)cc2c(C)nc(N)nc21
inactive: Potency [3] | Potency [4] | Potency [5] | Potency [6]
active: Potency [1] 4.09 µM | Potency [2] 2.55 µM

CC[C@H]1OC(=O)[C@](C)(F)C(=O)[C@H](C)[C@@H](O[C@@H]2O[C@H](C)C[C@H](N(C)C)[C@H]2O)[C@](C)(OC)C[C@@H](C)C(=O)[C@@H](C)[C@H]2N(CCCCn3cc(-c4cccc(N)c4)nn3)C(=O)O[C@]12C
inactive: Potency [1] | Potency [2] | Potency [3] | Potency [4] | Potency [5] | Potency [6]

CC(=O)/C=C/[C@H]1[C@](C)(O)[C@@H](O)[C@H](OC(C)=O)C2C(C)(C)CCC[C@@]21C (stereo not given in full)
inactive: Potency [1] | Potency [2] | Potency [3] | Potency [4] | Potency [5] | Potency [6]

CC(=O)C12OC(C)(C)OC1CC1C3CCC4=CC(=O)C=CC4(C)C3(F)C(O)CC12C (stereo not given)
inactive: Potency [1] | Potency [2] | Potency [3] | Potency [4] | Potency [5] | Potency [6]

O=C(Nc1ccc(S(=O)(=O)Nc2ccccc2Cl)c(Cl)c1)c1ccccn1
inactive: Potency [1] | Potency [2] | Potency [3] | Potency [4] | Potency [5] | Potency [6]

CC1OC(OC2C(C)OC(OC3C(O)C(CO)OC(O[C@H]4CC[C@@]5(C)C(CC[C@]6(C)C5CC=C5C7[C@@H](C)[C@H](C)CC[C@]7(C(=O)O)CC[C@]56C(=O)O)C4(C)C)C3O)C(O)C2O)C(O)C(O)C1O (stereo not given in full)
inactive: Potency [1] | Potency [2] | activity change, negative = inhibition [3] 1.66% [at 11.6 µM] | activity change, negative = thiol reactive [4] 65.9% [at 11.5 µM] | activity, negative = inhibition [5] -3.75% [at 11.6 µM] | redox activity (% of DA3003) [6] -18.3% [at 11.5 µM]

CC(=O)N[C@H]1[C@H](O[C@H]2CC[C@@]3(C)C(CC[C@]4(C)C3CC=C3[C@@H]5CC(C)(C)CC[C@]5(C(=O)OC5OCC(O)C(O)C5O)CC[C@]34C)C2(C)C)O[C@H](COC2OC(C)C(O)C(OC3OC(C)C(O)C(O)C3O)C2O)[C@@H](O)[C@@H]1O (stereo not given in full)
inactive: Potency [1] | Potency [2] | outcome [3] inactive [at 11.6 µM] | activity change, negative = thiol reactive [4] 127% [at 11.5 µM] | activity, negative = inhibition [5] 4.87% [at 11.6 µM] | redox activity (% of DA3003) [6] 3.21% [at 11.5 µM]

CC(C)C(C#N)O[C@@H]1O[C@H](CO[C@@H]2O[C@@H](C)[C@H](O)[C@@H](O)[C@H]2O)[C@@H](O)[C@H](O)[C@H]1O (stereo not given in full)
inactive: Potency [1] | Potency [2] | Potency [3] | Potency [4] | Potency [5] | Potency [6]

C=C[C@@](C)(O)CC/C=C(\C)C(=O)O[C@@H]1[C@@H]2O[C@]2(C)[C@H]2[C@H](O[C@@H]3O[C@H](CO)[C@@H](O)[C@H](O)[C@H]3O)OC=C[C@@]12O
inactive: Potency [1] | Potency [2] | Potency [3] | Potency [4] | Potency [5] | Potency [6]

CC(=O)O[C@@H]1C[C@@H](OC(C)=O)C(C)(C)/C=C/[C@H](C)[C@H](OC(C)=O)[C@@]2(O)C[C@H](C)[C@H](OC(=O)c3ccccc3)[C@@H]2/C=C/1C
inactive: Potency [1] | Potency [2] | Potency [3] | Potency [4] | Potency [5] | Potency [6]

COC(=O)CC(O)CC(O)/C=C/c1c(C)ccc2c1C(O)CC(C)C2 (stereo not given)
inactive: Potency [1] | Potency [2] | Potency [3] | Potency [4] | Potency [5] | Potency [6]

C=CC1(C)C=C2CCC3C(C)(C)C(O[C@@H]4O[C@@H](CO)[C@H](O)[C@H]4O)CCC3(C)C2CC1O[C@@H]1O[C@H](C)[C@H](O)[C@H](O)[C@H]1O (stereo not given in full)
inactive: Potency [1] | Potency [2] | Potency [3] | Potency [4] | Potency [5] | Potency [6]

C/C1=C\CC[C@]2(C)O[C@@H]2[C@H](O)[C@H](C(C)C)[C@H](OC(=O)/C=C/c2ccccc2)C1
inactive: Potency [1] | Potency [2] | Potency [3] | Potency [4] | Potency [5] | Potency [6]

CCNC(=O)Nc1ncc(-c2cc(-c3c(C)cc(OC)cc3C)nc(-c3cnccn3)n2)s1
inactive: Potency [1] | Potency [2] | Potency [3] | Potency [4] | Potency [5] | Potency [6]

CC(C)c1cc(C(=O)N2CC[C@H](NC(=O)C3CC3)C2)n[nH]1
inactive: Potency [1] | Potency [2] | Potency [3] | Potency [4] | Potency [5] | Potency [6]

OCc1ccc(O[C@@H]2O[C@H](CO)[C@@H](O)[C@H](O)[C@H]2O)cc1
inactive: Potency [1] | Potency [2] | Potency [3] | Potency [4] | Potency [5] | Potency [6]

CC1=C(CCC(C)O[C@@H]2O[C@H](CO)[C@@H](O)[C@H](O)[C@H]2O)C(C)(C)CCC1=O (stereo not given in full)
active: Potency [4] 6.56 µM
inactive: Potency [1] | Potency [2] | Potency [3] | Potency [5] | Potency [6]

C[C@@]12C[C@]3(O)O[C@H](O1)[C@]1(COC(=O)c4ccccc4)[C@H]3C[C@@]12O[C@@H]1O[C@H](CO)[C@@H](O)[C@H](O)[C@H]1O
inactive: Potency [1] | Potency [2] | Potency [3] | Potency [4] | Potency [5] | Potency [6]

CC(=O)c1cc(C(=O)N[C@@H](C)Cn2ccc(-c3ccc(C#N)c(Cl)c3)n2)[nH]n1
inactive: Potency [1] | Potency [2] | Potency [3] | Potency [4] | Potency [5] | Potency [6]
